# “And” between values parts separate entries of the source, which are not always exact repeats. Identical values can stand only once. About 79,000 compounds went through this panel and 15% of them were active in at least one assay; those are over-represented in the sample as a whole. A number with no mark means an inactive call. The source made the active and inactive calls. Rule as the data show it: active = growth inhibition above about 70%; inactive = the rest. Where a SMILES comes first, the peptide text is derived from it. The star is where a group is joined. Boc = CC(C)(C)OC(=O)*; Bn = c1ccc(C*)cc1
# Test: NCI Yeast Anticancer Drug Screen. Data for the mlh1 rad18 strain (AID 175)
# Conditions: S. cerevisiae mlh1 rad18 strain growth inhibition, hits give high values
# Procedure: Growth inhibition of yeast strains with defined genetic alterations is measured as a screen for potential anti-cancer activity. Selected strains with alterations in DNA damage repair or cell cycle control were exposed to compounds and growth inhibition was measured relative to vehicle treated controls. The strain used in this assay is mlh1 rad18
# [1] = at 5.0 µM (retest, dose inferred, filed as 0.5)
# [2] = at 50.0 µM (retest, dose inferred, filed as 5.0)
Structure (SMILES),growth inhibition [1],growth inhibition [2],growth inhibition (at 50.0 µM)
Nc1c(N)c(Cl)c(Cl)c(Cl)c1Cl,33%,83% (active),87.3% (active)
CC1(c2ccc(O)cc2)CCC(C(C)(C)c2ccc(O)cc2)CC1 (configuration not stated),44%,100% (active),91.1% (active)
CC(=O)Nc1ccc(/C=N/NC(=S)NCC(C)C)cc1,-1%,-4%,–
CCCCC(=O)c1ccc([N+](=O)[O-])o1,36%,99% (active),–
Oc1ccc(Cc2ccc(Cl)cc2)c(O)c1,-33%,98% (active),–
CCCCCCCCCCCC(=O)OC(C)C(=O)NCCCC (configuration not stated),-17%,32%,75.2% (active)
Cc1nc(Sc2nc3ccc([N+](=O)[O-])cc3s2)sc1C,-13%,90% (active),93.6% (active)
Cc1cc(O)c(O)c(C(C)(C)CC(C)(C)C)c1,23%,73% (active),91.2% (active)
CC(/C=N/NC(N)=S)Cc1ccc(C(C)C)cc1 (configuration not stated),32%,74% (active),91.1% (active)
COC(=O)c1cc([N+](=O)[O-])cc([N+](=O)[O-])c1Cl,100% (active),99% (active),92.2% (active)
CN=C(N)N/N=C(\C)c1ccc2c(c1)Cc1ccccc1-2,26%,96% (active),92.7% (active)
COC(=O)[C@]1(C)CCC[C@]2(C)c3ccc(C(C)C)cc3C(=O)[C@@H](Br)[C@@H]12,-11%,49%,71.8% (active)
CC(=O)Nc1ccc(C(=O)CCl)cc1,98% (active),99% (active),94.7% (active)
COc1cc(/C=C/C(=O)CC(=O)/C=C/c2ccc(O)c(OC)c2)ccc1O,55%,91% (active),85.5% (active)
CN(C)CC1CCCC1=O (configuration not stated),–,–,4.6% and 11.3%
CCOc1ccc(C=O)cc1OC,–,–,-11.4% and 0.1%
CNC(=O)C(CC(C)C)NC(=O)C(C)NC(=O)C(Cc1ccc(OCc2ccccc2)cc1)NC(=O)C(COCc1ccccc1)NC(=O)OC(C)(C)C (configuration not stated) (Boc-S(Bn)Y(Bn)AL-NHMe; configuration not given here),–,–,1.1% and -0.25%
